# The campaign covered roughly 69,000 compounds. About 420 (0.61%) showed an effect of 50% or more. The sample as a whole holds a higher share of strong results than the screen did.
# Biological target: T1, Histidine--tRNA ligase (Leishmania infantum) (UniProt A4I591)
# T1 sequence (whole entry): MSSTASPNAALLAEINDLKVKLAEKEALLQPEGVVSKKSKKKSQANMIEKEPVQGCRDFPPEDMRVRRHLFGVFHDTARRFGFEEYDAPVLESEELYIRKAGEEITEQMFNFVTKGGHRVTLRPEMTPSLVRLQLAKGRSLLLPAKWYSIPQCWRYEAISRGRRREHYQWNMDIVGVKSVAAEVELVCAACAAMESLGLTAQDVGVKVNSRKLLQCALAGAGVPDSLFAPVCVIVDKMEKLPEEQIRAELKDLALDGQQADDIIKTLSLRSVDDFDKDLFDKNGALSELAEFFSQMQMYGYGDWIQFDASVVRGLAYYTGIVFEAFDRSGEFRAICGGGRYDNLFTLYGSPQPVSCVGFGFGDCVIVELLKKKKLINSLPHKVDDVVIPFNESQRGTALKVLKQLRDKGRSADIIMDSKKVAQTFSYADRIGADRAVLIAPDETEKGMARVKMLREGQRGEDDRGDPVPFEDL
# Test: Leishmania infantum Histidine tRNA synthetase (LdHisRS)
# Type: functional
# Set-up: scale not given: in the data most compounds retested in dose-response had high values
# Settings: 30 µM
row,Compound,Percent Effect
1,Cc1nc(CN2C(=O)CC[C@@H]3[C@H]2CCN3C(=O)C2CCCO2)cs1 (some centres undefined),15.4%
2,COc1cc(CN2CCN(c3cccc(OC)c3)C(=O)C2)cc(OC)c1,18.3%
3,Cc1cnccc1CNCc1ccc(OC23CCCN(CC2)C3)cc1 (centres undefined),36.5%
4,COc1cccn(CC(=O)N2CCCC3(CCCO3)CC2)c1=O (centres undefined),101%
5,CC1=C(C#N)C(=O)NC(=O)/C1=C\c1c(C)nn(-c2ccc(Cl)cc2)c1O,51.5%
6,CC(=O)N1CCCCC1c1nnc2n1CCNC2 (centres undefined),2.76%
7,COCC(=O)N1CCC2(CC1)NC(=O)[C@H]1CN(C(=O)N(C)C)C[C@H]12,25.2%
8,O=C1CC[C@H]2CN(C3CCOCC3)CC[C@H]2N1CCC1=CCCCC1,15.6%
9,COc1cccc(N2CCN(Cc3cccc(CCN)c3)CC2=O)c1,60.7%
10,Cc1cc(-c2nn(C)c(Cl)c2CN2CC[C@H](CO)[C@@H](O)C2)no1,2.78%
11,Cn1cc(CNc2cnn(CC3CCCO3)c2)c(-c2ccncc2)n1 (centres undefined),30.7%
12,c1ccc(Oc2nccc3occc23)c(CN2CCCCC2)c1,23.7%
13,CN(C)c1nc2c(c(N3CCc4c(c(CO)nn4C)C3)n1)CCNC2,11.4%
14,CCCN1CCC(NC(=O)Nc2ccc(OC)c(OC)c2)CC1,1.33%
15,CN1[C@@H](C(=O)NCC2CC2)C[C@H]2CN(Cc3cccc(C#N)c3)C[C@H]21,17.4%
16,O=C(NCc1cccnc1)[C@H]1CC[C@@H]2[C@@H](CCN2c2ncccn2)O1,7%
17,CN1[C@@H](C(=O)NCC2CC2)C[C@@H]2CN(Cc3ccsc3)C[C@@H]21,11.9%
18,CN(C)CCNC(=O)[C@H]1C[C@@H]2CN(C(=O)NC3CCCC3)C[C@H]1O2,8.62%
19,O=C(Cn1ccnc1)N1C[C@@H]2CC[C@H](Oc3cccc(F)c3)[C@@H]2C1,7.29%
20,O=C(NC1CCCC1)C1Cc2nc(-c3ccsc3)sc2N1CC1CC1 (centres undefined),23.6%
21,O=C1CC(c2ccc(O)cc2)c2sc(C(=O)O)c(-c3ccccc3)c2N1 (centres undefined),20.8%
22,Cc1nc(CN)cc(N2CCC(O)(c3ccc(Cl)cc3)CC2)n1,7.04%
23,COCCNC(=O)Cn1c(-c2ccco2)cc2cccnc21,14.8%

row,Compound,Percent Effect
1,CC(CCc1ccccc1F)C(=O)NS(C)(=O)=O (centres undefined),16.9%
2,O=C(NC1CCCC1)N1C[C@H]2CN(c3ccncc3)C[C@@]2(C(=O)O)C1,-1.96%
3,COc1ccc(C2CC(=O)NCc3nc(N(C)C)sc32)c(O)c1 (centres undefined),10.8%
4,O=C1O[C@@H]2CN(Cc3cc4ccccc4o3)C[C@@H]2N1Cc1ccccn1,0%
5,CN(Cc1cncnc1)[C@@H]1CN(C(=O)c2ccco2)[C@@H]2CCCO[C@H]12,17.3%
6,COc1ccc(C2CCCN2c2nnc(C)s2)c(OC)c1 (centres undefined),6.25%
7,Cc1nc(-c2ccco2)ccc1C(=O)N1CCc2nnc(N)cc2C1,2.63%
8,CCc1ccc(-c2cc(C(F)(F)F)nc(N3CCC(N)CC3)n2)cc1,71%
9,Cc1nc(CN2C(=O)CC[C@H]3[C@@H]2CCN3C(=O)c2ccsc2)cs1,16.5%
10,COc1ccc(F)c(F)c1CN1CC(=O)N(c2ccccc2C)CC1C (centres undefined),53%
11,Cc1ccc(-c2nc(CN3CCc4nn(C)c(=O)cc4C3)co2)cc1,107%
12,COc1ccc(CNC(=O)Nc2ccc(CN3CCOC3=O)cc2)cc1,15.2%
13,Cn1cc(C(=O)N2CC[C@@H]3[C@@H]2CCN3c2ccccn2)cn1,16%
14,CCn1cc(CNc2ccc(Br)c(OC)c2)cn1,16.9%
15,Cn1ccc(CN2CCC(CC(=O)NC3CCCC3)CC2)cc1=O,-8.33%
16,O=C(NCc1cccc(F)c1)Nc1ccn(CCN2CCOCC2)n1,11.2%
17,COCc1nc2c(o1)CN(C(=O)NCc1ccccc1)C2,16%
18,CCc1ccc2c(C3CN(CC4CCC4)C3)ncn2c1,69.8%
19,Cc1n[nH]c(C)c1-c1c(C#N)c(N)nc2c1CCc1[nH]ccc1-2,108%
20,CN(C(=O)c1cccnc1)C1CCCN(CCc2ccccc2)C1 (centres undefined),-1.64%
21,Cc1cccc(CN2C(=O)CO[C@@H]3CN(CCO)C[C@H]32)c1,15.4%
22,Cn1cc(C(=O)N2CCCC2c2ccc3c(c2)OCCO3)ccc1=O (centres undefined),27.3%
23,CN1CCO[C@@H]2CN(C(=O)NCc3cccc(F)c3)CC[C@@H]2C1,4.54%

row,Compound,Percent Effect
1,COCC(=O)N1CC[C@H]2N(C)CC[C@@]2(C(=O)Nc2ccccc2)CC1,15.4%
2,O=C(c1ccncc1)N1C[C@@H]2CC[C@H](C1)N(C(=O)N1CCOCC1)C2,12.6%
3,O=C(Cc1ccsc1)N1C[C@@H]2COC[C@]2(COc2cccnc2)C1,15.4%
4,CCOc1ccc2[nH]c(=O)c(CN3CCCC3c3ccccn3)cc2c1 (centres undefined),53%
5,CN1[C@H](CN2CCCC2)C[C@@H]2CN(Cc3ccoc3)CC[C@@H]21,6.84%
6,CCOc1ccc(CN2CCN(CCOC)[C@@H]3CS(=O)(=O)C[C@@H]32)cc1,25%
7,COc1ccc2c(c1)CC(NCc1cccc(OCC(N)=O)c1)CC2 (centres undefined),59%
8,Clc1cc(NCc2ccncc2)nc2[nH]ccc12,71.1%
9,CCCN1C[C@H]2CC[C@@H]1CN(Cc1cccc(O)c1)C2,32.9%
10,CCCS(=O)(=O)C(C)C(=O)Nc1ccc2oc(C3CC3)nc2c1 (centres undefined),26.8%
11,O=C1CC(c2ccco2)c2sc(C(=O)O)c(-c3ccccc3)c2N1 (centres undefined),91.4%
12,CS(=O)(=O)N1C[C@@H]2CC[C@H](C1)N(Cc1ccsc1)C2,31.2%
13,COC[C@@]12CC[C@@H](N3CCOCC3)C[C@H]1CCN(c1ncccc1F)C2,19.4%
14,COCCNC(=O)[C@H]1CC[C@@H]2[C@@H](CCN2S(C)(=O)=O)O1,22.9%
15,Cc1cc(C(=O)NCc2cccnc2N2CCc3ccccc3C2)[nH]n1,21.4%
16,Cc1cccc(N(CCC(N)=O)C(=O)c2cnccn2)c1,5%
17,CCOCC(O)CNc1cncc(Br)c1 (centres undefined),46.6%
18,CCCn1nc2c(cc1=O)CN(CC(=O)Nc1ccncc1)CC2,25%
19,NCCc1cccc(CN2CCN(c3cccc(Cl)c3)C(=O)C2)c1,14.8%
20,O=C(c1ccoc1)N1CC[C@H]2OCC[C@@]2(COc2ncccc2F)C1,24.5%
21,COc1ccc2c(c1)ncn2C[C@]1(O)CCCN2CCCC[C@@H]21,4.2%
22,O=C(O)C1c2nc[nH]c2CCN1CC(c1ccccc1)c1ccccc1 (centres undefined),107%
23,Cn1nc2c(cc1=O)CN(Cc1ccc(-n3cccn3)cc1)CC2,33.3%

row,Compound,Percent Effect
1,COc1ccccc1N1CCC(NCc2c(C)noc2C)C1 (centres undefined),7.14%
2,O=C(CCNCc1cccc(O)c1)N1CCc2sccc2C1,85%
3,COCc1nc2cc(NCc3ncc[nH]3)ccc2o1,38.4%
4,O=S1(=O)C[C@@H]2[C@H](C1)N(S(=O)(=O)N1CCCC1)CCN2Cc1ccccc1,19.2%
5,O=S(=O)(CCCn1cncn1)Cc1cccc(F)c1,-11.8%
6,C[C@H]1C(=O)NC[C@H]2CN(Cc3cccc(F)c3)C[C@H]21,15.6%
7,Cc1cccc(CN2C[C@@H]3CN(C4CCOCC4)C[C@@H]3C2=O)c1,19.7%
8,CC(C)NC(=O)c1nc2c(s1)CCCN2Cc1ccccc1,38.5%
9,O=C([C@H]1C[C@H]2OCC[C@H]2N(CCc2ccccc2)C1)N1CCCCO1,9.02%
10,Cn1cc(NC(=O)c2cc[nH]n2)cc(Cl)c1=O,10.3%
11,CCN1CC[C@@]2(C(=O)N(C)C)CCN(C(=O)NC(C)C)CC[C@@H]12,15.5%
12,CC(=O)N1CC[C@@]2(O)CCCC[C@H]2[C@@H]1c1ccccc1,-75.8%
13,O=C1N(Cc2cccnc2)C[C@H]2CN(S(=O)(=O)c3ccccc3)CCN12,13.5%
14,CC(C)CCN1N=C(C(=O)N2CCCCCC2)S(=O)(=O)c2ccccc21,10.2%
15,Cc1nccn1CCCn1cncc1-c1ccc2c(c1)CC(C)N2C (centres undefined),65.8%
16,O[C@@H]1C[C@@](CNCc2ccccn2)(COc2cccnc2)C[C@@H]1O,12.2%
17,CC(=O)N1CCN(C(=O)CNc2ccc3sccc3c2)CC1,27.2%
18,O=C(c1cncc(N2CCC3(CCCNC3)C2)n1)N1CCCC1 (centres undefined),56.7%
19,COc1cccc(-c2n[nH]c3c2CN(C(=O)c2cccc(=O)[nH]2)CC3)c1,65.6%
20,CCn1nc2c(cc1=O)CN(Cc1nc(-c3ccccn3)no1)CC2,85.1%
21,COCc1nc2cc(NCc3nc(C)cs3)ccc2o1,106%
22,COc1ccc(C(NCc2cccc(C#N)c2)C2CC2)cc1 (centres undefined),3.8%
23,CC(C)NC(=O)N1CCCCC1c1nnc2n1CCNC2 (centres undefined),30.3%

row,Compound,Percent Effect
1,O=C1NCC(C(=O)Nc2ccc(=O)n(Cc3ccccc3Cl)c2)N1 (centres undefined),92.8%
2,Fc1cnc(N2CCC3(CC2)CC(OCc2cccnc2)CO3)nc1 (centres undefined),8.77%
3,CC(C)c1nnc(N2C[C@@H]3CC[C@H](C2)N(Cc2ccccc2)C3)s1,59.5%
4,N#Cc1ccc(C(=O)N2C[C@H](OCc3cccnc3)[C@H]3COC[C@H]32)cc1,6.94%
5,CCCn1cc(NC(=O)c2cccnc2O)ccc1=O,17.1%
6,Cc1ccc2c(c1)C1(CC2)CCN(c2nncs2)CC1,24.8%
7,Cc1cnccc1-c1cnn(CCNC(=O)c2ccncc2)c1C1CC1,-1.42%
8,O=C(c1cc(-c2ccco2)cs1)N1CCOCC1,25%
9,Cc1ncsc1CN1CC[C@H]2OCC[C@@]2(C(=O)NC(C)C)C1,-0.971%
10,CN1C(=O)CO[C@H](c2ccc(NC(=O)Nc3ccccc3)cc2)[C@H]1CO,14.9%
11,CCS(=O)(=O)N1CCO[C@H]2[C@H](Oc3ncccc3F)CC[C@@H]21,8.22%
12,O=C(N[C@@H]1CN(c2ncccn2)[C@@H]2CCCO[C@@H]21)c1cnccn1,18.9%
13,CN(C)C(=O)Cc1ccccc1NCc1cccc2cccnc12,13.6%
14,Cc1ccc(OCc2occc2C(=O)N2C[C@@H]3[C@@H](CN(C)C)[C@@H]3C2)cc1,15.9%
15,CC1(C)[C@H]2CC=C(CN3CCCn4nc(CNS(C)(=O)=O)cc4C3)[C@@H]1C2,10.6%
16,Cc1cnc(C(=O)N2CCC(COCc3ccccc3)C2)cn1 (centres undefined),2.67%
17,Cc1cccc(CO[C@@H]2C[C@H]3CN(C(=O)c4cnccn4)CCN3C2)n1,12.3%
18,CN1CC[C@@H]2[C@@H](CO[C@H]2CNC(=O)c2nccn2C)C1,16%
19,COCCn1cc(NC(=O)C(C)CCc2ccccc2F)ccc1=O (centres undefined),102%
20,CCn1nnc2c1C(COCC(=O)N(C)C)CN(Cc1ccoc1)C2 (centres undefined),5.66%
21,CN(C)C(=O)N1C[C@@H]2CC[C@H](C1)N(Cc1nnc(-c3ccco3)o1)C2,-9.89%
22,Cc1cc(=O)n(C)cc1NC(=O)Cc1cccc(Cl)c1,107%
